Reference: ChEMBL document CHEMBL1201862, “PubChem BioAssay data set” (2004)
The whole screen tested about 400,000 compounds, of which about 2,100 (0.53%) were called active. Not shown: some 14% with an inconclusive outcome. How the calls were made is not given here. For the sample, actives were picked, then their nearest neighbours and some compounds at random.

Molecular target: Ataxin-2 (Homo sapiens) (UniProt Q99700)
Assay: qHTS for Inhibitors of ATXN expression.
Format: functional

Sequence of Ataxin-2 (Homo sapiens) (Q99700 whole entry): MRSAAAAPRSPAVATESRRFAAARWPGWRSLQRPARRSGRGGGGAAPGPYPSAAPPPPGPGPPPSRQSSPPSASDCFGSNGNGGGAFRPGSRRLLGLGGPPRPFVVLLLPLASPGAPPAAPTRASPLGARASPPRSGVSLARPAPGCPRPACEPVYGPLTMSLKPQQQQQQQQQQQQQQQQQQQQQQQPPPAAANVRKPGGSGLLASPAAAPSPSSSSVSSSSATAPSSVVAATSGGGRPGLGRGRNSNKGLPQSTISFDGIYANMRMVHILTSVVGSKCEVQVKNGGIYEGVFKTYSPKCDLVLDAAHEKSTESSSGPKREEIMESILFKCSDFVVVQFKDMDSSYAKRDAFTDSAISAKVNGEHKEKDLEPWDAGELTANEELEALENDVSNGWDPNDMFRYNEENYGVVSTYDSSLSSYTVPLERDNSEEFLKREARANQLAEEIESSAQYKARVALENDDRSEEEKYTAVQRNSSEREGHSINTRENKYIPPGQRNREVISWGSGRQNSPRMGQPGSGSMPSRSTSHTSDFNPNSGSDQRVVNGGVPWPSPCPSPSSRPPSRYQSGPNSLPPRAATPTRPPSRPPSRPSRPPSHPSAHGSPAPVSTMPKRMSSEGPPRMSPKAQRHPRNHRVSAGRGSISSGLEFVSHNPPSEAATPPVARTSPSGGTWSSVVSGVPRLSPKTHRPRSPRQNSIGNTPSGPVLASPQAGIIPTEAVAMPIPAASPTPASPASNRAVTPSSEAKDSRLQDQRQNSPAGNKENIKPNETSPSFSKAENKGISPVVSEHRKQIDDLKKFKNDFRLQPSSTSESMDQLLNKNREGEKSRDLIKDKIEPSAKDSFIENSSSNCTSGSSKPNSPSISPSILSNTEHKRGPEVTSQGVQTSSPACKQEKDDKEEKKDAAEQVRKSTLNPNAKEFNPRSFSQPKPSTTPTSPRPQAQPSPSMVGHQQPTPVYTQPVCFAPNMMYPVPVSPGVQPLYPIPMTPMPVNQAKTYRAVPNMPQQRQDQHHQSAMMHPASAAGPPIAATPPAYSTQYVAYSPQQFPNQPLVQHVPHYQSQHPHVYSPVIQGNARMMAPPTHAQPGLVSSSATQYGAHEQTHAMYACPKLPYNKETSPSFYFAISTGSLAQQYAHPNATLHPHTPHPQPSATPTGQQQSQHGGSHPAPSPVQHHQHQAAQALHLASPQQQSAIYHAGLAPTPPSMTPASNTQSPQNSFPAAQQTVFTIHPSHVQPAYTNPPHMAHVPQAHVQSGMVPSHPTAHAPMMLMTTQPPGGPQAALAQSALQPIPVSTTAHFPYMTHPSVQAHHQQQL

Compound | Potency
CCOc1ncccc1C(=O)OCC(=O)NC(=O)NC(C)C | inactive
Cc1ccc(Cn2ncc(Cl)c(Cl)c2=O)cc1 | 39.8 µM (active)
O=C(Nc1cccc(Cl)c1)Nc1nnc(-c2ccncc2)s1 | 12.6 µM (active)
Cc1ccc(C)c(N(C)S(=O)(=O)c2ccc3[nH]cc(C(=O)NC4CCCC4)c(=O)c3c2)c1 | 28.2 µM (active)
CC(=O)N1CCc2c(sc3nc(SCC(C)C)n(-c4ccc(C)c(Cl)c4)c(=O)c23)C1 | 25.1 µM (active)
CC[C@@H](C)[C@H](CN[C@H](CNC)C(C)C)NC[C@@H](C)c1ccc(CC(C)C)cc1 | 22.4 µM (active)
COc1cc2c(cc1OC)C(SC)=NC1(CCCC1)C2 | 35.5 µM (active)
CCN(CC)C(=O)c1cccc(NC(=O)c2cc(C3CC3)nc3c2cnn3C(C)C)c1 | inactive
O=C(c1ccccc1)c1ccsc1C(=O)c1ccccc1 | inactive
CCOc1ccc2nc(NCCN=C(S)NCCCN(C)C)c(C#N)cc2c1 | inactive
Cc1ccc(NCc2nnc(SCC(=O)O)n2-c2ccc(C)cc2)cc1 | inactive
CCN(CC)CCn1c(=N)n(CC(=O)c2ccc(Br)s2)c2ccccc21 | inactive
Cc1cc(-c2sccc2Br)nc(-n2cccc2)n1 | inactive
CCN(C(=O)COC(=O)c1cc(-c2ccc(C)o2)nc2ccccc12)C1CCS(=O)(=O)C1 (stereo not drawn) | inactive
CCn1c(/C=C/c2ccc(O)cc2)nc2ccccc2c1=O | inactive
O=C(Nc1cc(Cl)ccc1N1CCOCC1)c1cc2ccccc2o1 | inactive
COc1ccc(Nc2cnn(-c3nc4ccccc4s3)c(=O)c2Cl)cc1 | 25.1 µM (active)
COC(c1ccccc1)(c1ccccc1)C(Oc1nc(C)cc(C)n1)C(=O)O (stereo not drawn) | inactive
CCCc1cc(=O)oc2c3c(ccc12)OCN(Cc1ccccc1OC)C3 | inactive
COc1ccc2nc(N3CCC(O)CC3)c(C#N)cc2c1 | inactive
COc1ccc(OC)c(/C=C2\Oc3cc(OCC(=O)N4CCC(C(=O)O)CC4)ccc3C2=O)c1 | inactive
Cc1cc(OCCn2c(C3CC(=O)N(Cc4ccc(F)cc4)C3)nc3ccccc32)ccc1Cl (stereo not drawn) | 39.8 µM (active)
Cc1nn2c(NC(C)C)c3c(nc2c1-c1ccccc1)CCC3 | inactive
C=C(C)c1nc(Oc2ccccc2)nc(Oc2ccccc2)n1 | 33.6 µM (active)
O=C(O)c1cc(Sc2ccc(Br)cc2)nc2ccccc12 | inactive
O=[N+]([O-])c1ccc(Sc2ccncn2)c([N+](=O)[O-])c1 | 8.91 µM (active)

Compound | Potency
O=C1c2cccc3c(N4CCCCC4)ccc(c23)C(=O)N1c1ccccc1O | inactive
COC(=O)C1=CN(Cc2ccccc2)C=C(C(=O)OC)C1c1cc(F)ccc1F | inactive
CCCn1nnc(NC(=S)NC(=O)c2ccccc2OC)n1 | inactive
Cc1ccc(Cn2c(CN3CCC(C(=O)NCc4cccnc4)CC3)cc3ccccc32)cc1 | 35.5 µM (active)
COC(=O)Cc1c(C)c2ccc3c(c2oc1=O)CN(Cc1ccccc1OC)CO3 | inactive
Cc1ccc(NC(=O)CN2C(=O)S/C(=C\c3ccc(-c4cccc(C(=O)O)c4C)o3)C2=O)cc1C | inactive
Cc1ccc(S(=O)(=O)Oc2ccc(C3C4=C(CCCC4=O)N(CCC(=O)O)C4=C3C(=O)CCC4)cc2Cl)cc1 | inactive
Cc1ccc(/C=N/Nc2nc3ccccc3s2)o1 | inactive
CN(CCC#N)C(=O)COC(=O)c1c2c(nc3ccccc13)/C(=C\c1ccco1)CC2 | inactive
Cc1cc2nc(/C=C/c3nc4cc(C)c(C)cc4[nH]3)[nH]c2cc1C | inactive
CCN1C(=O)c2cccc3c(S(=O)(=O)NCc4ccccc4)ccc1c23 | inactive
N#C/C(=C\c1c(Oc2ccc(Cl)cc2)nc2ccccn2c1=O)C(=O)NC1CCS(=O)(=O)C1 (stereo not drawn) | inactive
Cc1ccc2nc(N3CCN(C)CC3)c(C=O)c(=O)n2c1 | inactive
COc1cccc(/C=C/c2ccc3cccc(O)c3n2)c1OC | inactive
Fc1ccc(N2CCN(C(S)=NCc3ccco3)CC2)cc1 | inactive
S=C(NCc1ccccc1)N/N=C/c1cccs1 | inactive
CCOC(=O)N1CCN(C(=O)c2cc3cc(C)ccc3[nH]2)CC1 | inactive
Clc1ccc2c(N/N=C/c3cccc(Br)c3)ccnc2c1 | 25.1 µM (active)
CCn1cnc2c1c(=O)n(CC(=O)NN)c(=O)n2Cc1ccccc1 | inactive
CCCCCCCCN1C(=O)[C@H](CC(=O)NCc2ccc(OC)c(OC)c2)C[C@@]2(C(=O)OC)CCCCC=C12 | 35.5 µM (active)
O=C1OCCN1C(=O)[C@H]1[C@H](c2ccc(Cl)cc2)C(c2ccccc2)=NN1c1ccc(Br)cc1 | inactive
CCOC(=O)C1=C(C)NC(=O)NC1c1ccc(N2CCC(c3ccccc3)=N2)cc1 (stereo not drawn) | inactive
COc1ccc(N(C(=O)c2cnccn2)C(C(=O)NCc2ccccc2)c2ccc(O)cc2)cc1 (stereo not drawn) | inactive
CC1=CC(=C(C#N)c2nc3ccccc3s2)C=C(C)N1CC1CCCO1 (stereo not drawn) | inactive
O=S(=O)(Nc1ccccc1N1CCOCC1)c1ccccc1C(F)(F)F | inactive
CCOC(=O)c1cc(C#N)c(Nc2ccccc2OC)nc1C(F)(F)F | inactive

Compound | Potency
CCc1c(C)c2cc3c(c(C)c2oc1=O)OCN(CCc1ccc(OC)c(OC)c1)C3 | inactive
CC(=O)c1sc(-c2ccccc2)cc1NS(=O)(=O)c1ccccc1 | inactive
NC(=O)CC(NC(=O)Cc1ccc(Br)cc1)c1ccc(NC2CC3CCC2C3)c([N+](=O)[O-])c1 (stereo not drawn) | 25.1 µM (active)
Cc1ccc(NC(=O)CC2Nc3ccccc3NC2=O)cc1C (stereo not drawn) | inactive
C=CCN1C(=O)/C(=C/c2ccc(OC(C)=O)c(OCC)c2[N+](=O)[O-])SC1=S | 31.6 µM (active)
CN(CCC#N)C(=O)COC(=O)c1c2c(nc3ccccc13)/C(=C/c1ccco1)CC2 | inactive
CCc1c(C)c2cc3c(c(C)c2oc1=O)OCN(CCc1ccccc1F)C3 | inactive
COc1c(C)cc(S(=O)(=O)NCc2ccco2)c(C)c1C | inactive
Cc1ccccc1N1CCN(C2CCCN(C(=O)CSc3ccccn3)C2)CC1 (stereo not drawn) | inactive
COc1ccc(C2CC(c3cccc(F)c3)=NN2c2ccc(S(N)(=O)=O)cc2)cc1 (stereo not drawn) | inactive
O=C(O)c1ccccc1Cc1nc(O)c2ccc(Cl)cc2n1 | inactive
CC1=C(C(=O)N2CCCC(C(=O)c3cccc(C(F)(F)F)c3)C2)OCCO1 (stereo not drawn) | inactive
CN1C(=O)/C(=C\c2ccc(N(C)C)cc2)OC1=S | inactive
O=C(c1ccc(F)cc1)C1CCN(Cc2ccccc2)CC1 | inactive
COc1ccccc1N1C(=O)c2cccc3c(Cl)ccc(c23)C1=O | inactive
CCCCn1c(=N)n(CC(=O)c2ccc(Br)s2)c2ccccc21 | 39.8 µM (active)
Cc1ccc(-n2nc(C)c3c(C(=O)OCC(=O)N(C)C4CCS(=O)(=O)C4)cc(-c4ccccc4)nc32)cc1 (stereo not drawn) | inactive
COc1ccc(-c2nc(NC(=O)c3ccc(OCC(=O)N4CCOCC4)c(OC)c3)sc2C)cc1 | 15.8 µM (active)
CN(C)CC(C(=O)c1ccccc1)c1ccccc1 (stereo not drawn) | 20 µM (active)
COc1ccc(C(=O)Nc2nc3n(n2)C(c2ccccc2)C=C(c2ccccc2)N3)cc1 (stereo not drawn) | inactive
O=c1oc2c3c4c(cc2c(C(F)(F)F)c1CCN1CCOCC1)CCCN4CCC3 | inactive
Cc1ccc([N+](=O)[O-])cc1N/C=C1\CCCCC1=O | inactive
CN1C(=O)c2ccc(NC(=O)c3ccc(Cl)cc3Cl)cc2C1=O | inactive
COc1cccc(Cn2cccc(NC(=O)Nc3ccccc3C)c2=O)c1 | inactive
CSc1cccc(NC(=S)N(CCCN2CCCC2)Cc2cccn2Cc2ccc(Cl)cc2)c1 | 31.6 µM (active)
O=C(Cn1cc(C(F)(F)F)ccc1=O)NCc1ccc(F)cc1 | inactive

Compound | Potency
Oc1ccc(/C=C/c2ccc3cccc(O)c3n2)cc1Br | inactive
Cc1ccc(S(=O)(=O)c2cc3cc(Br)ccc3oc2=O)cc1 | inactive
Cc1ccc(C(=O)CC(=O)c2ccc(C)cc2O)cc1 | inactive
CC(C)(C)N(CC#CCC(O)(c1ccccc1)c1ccccc1)CCO | inactive
Oc1ccc(N=Nc2ccc3c(c2)OCCO3)c2ncccc12 | 15.8 µM (active)
COc1ccc(C[C@H]2CN3C(=NC[C@@H]3Cc3ccc(O)cc3)N2CCNC(=O)c2ccc(C)c(Br)c2)cc1 | 39.8 µM (active)
Cc1ccc2nc(O)c(C3C(C#N)=C(N)Oc4c3ccc3cccnc43)cc2c1 (stereo not drawn) | 22.4 µM (active)
CCCCCCCCOC(=O)c1cc([N+](=O)[O-])c(Sc2[nH]cnc3ncnc2-3)c([N+](=O)[O-])c1 | 22.4 µM (active)
COc1ccc(CCn2c(C)cc(C(=O)CCl)c2C)cc1OC | 39.8 µM (active)
CCC(NC(=O)Nc1nnc(C(F)(F)F)s1)(C(F)(F)F)C(F)(F)F | 31.6 µM (active)
CCCN(C(=O)CCl)C1=CCCCC1 | 5.97 µM (active)
CCCN(CCC)S(=O)(=O)c1ccc(C(=O)OCCN2C(=O)c3cccc4c(N5CCOCC5)ccc(c34)C2=O)cc1 | inactive
COc1ccc(CNC(=O)CN2C(=O)NC(C)(c3ccc(C(C)(C)C)cc3)C2=O)cc1 (stereo not drawn) | inactive
Cn1c(SC2=CS(=O)(=O)c3ccccc32)nc2ccccc21 | 15.8 µM (active)
COCCNc1nnc(SCC(=O)Nc2cc(C)on2)s1 | inactive
CCn1nc(NC(=O)c2ccco2)c2cc3ccccc3nc21 | inactive
COc1ccc(CNC(=O)CCC(=O)c2ccccc2)cc1 | inactive
CC(=O)NS(=O)(=O)c1ccc(/N=c2\ssc3c2-c2cc(C)ccc2NC3(C)C)cc1 | 39.8 µM (active)
O=C(CCN1C(=O)/C(=C/c2ccc(F)cc2)SC1=S)Nc1cccnc1 | inactive
CC(C)N1CCN(Cc2ccc(C#CCCO)cc2)CC1CCO (stereo not drawn) | inactive
Fc1ccc(-c2nc3cnccn3c2NC2CCCC2)cc1 | inactive
O=C(CNC(=O)c1ccccc1F)NCc1ccccn1 | inactive
Cc1cccn2c(=O)c3cc(C(=O)NCC4CCCO4)c(=N)n(Cc4cccnc4)c3nc12 (stereo not drawn) | inactive
Cc1ccccc1C(=O)NNc1ncnc2c1cnn2C | inactive
CC(C)(C)NCC(O)CON=C1c2ccccc2-c2ccccc21 (stereo not drawn) | inactive
